From the supplement of paper PMC10849652
Targets with a hit are over-represented here; the source holds about 7,900 in all. About 0.6% of all pairs of compound and target were hits. A number with no mark means an inactive call.

compound: CS(=O)(=O)c1ccc(-c2cnc(N)c(C(=O)Nc3ccccc3)n2)cc1; experiment: log2 fold change, soluble protein after heating vs DMSO (PISA); higher = thermal stabilisation; K562 cells, 10 uM, 30 min; active = over 0.2 and 3.5 SD of the protein, either way, in both replicates (recomputed)
Summary of the method: (§1)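 Values are thermal stability changes relative to control samples and are taken from duplicates. They are stated as log2 fold changes. Before quantification by TMTpro 16plex LC-MS/MS with equalised channel sums, K562 cells at 2×10^6 cells/mL were treated with 10 μM compound for 30 min, heated in aliquots for 3 min across 48°C-58°C, pooled, extracted in PBS with 0.5% NP-40 at 4°C, and centrifuged at 21,000xg for 90 min to give the soluble supernatant.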

Chain of UniProt Q5JRX3 (Q5JRX3 whole entry, looked up): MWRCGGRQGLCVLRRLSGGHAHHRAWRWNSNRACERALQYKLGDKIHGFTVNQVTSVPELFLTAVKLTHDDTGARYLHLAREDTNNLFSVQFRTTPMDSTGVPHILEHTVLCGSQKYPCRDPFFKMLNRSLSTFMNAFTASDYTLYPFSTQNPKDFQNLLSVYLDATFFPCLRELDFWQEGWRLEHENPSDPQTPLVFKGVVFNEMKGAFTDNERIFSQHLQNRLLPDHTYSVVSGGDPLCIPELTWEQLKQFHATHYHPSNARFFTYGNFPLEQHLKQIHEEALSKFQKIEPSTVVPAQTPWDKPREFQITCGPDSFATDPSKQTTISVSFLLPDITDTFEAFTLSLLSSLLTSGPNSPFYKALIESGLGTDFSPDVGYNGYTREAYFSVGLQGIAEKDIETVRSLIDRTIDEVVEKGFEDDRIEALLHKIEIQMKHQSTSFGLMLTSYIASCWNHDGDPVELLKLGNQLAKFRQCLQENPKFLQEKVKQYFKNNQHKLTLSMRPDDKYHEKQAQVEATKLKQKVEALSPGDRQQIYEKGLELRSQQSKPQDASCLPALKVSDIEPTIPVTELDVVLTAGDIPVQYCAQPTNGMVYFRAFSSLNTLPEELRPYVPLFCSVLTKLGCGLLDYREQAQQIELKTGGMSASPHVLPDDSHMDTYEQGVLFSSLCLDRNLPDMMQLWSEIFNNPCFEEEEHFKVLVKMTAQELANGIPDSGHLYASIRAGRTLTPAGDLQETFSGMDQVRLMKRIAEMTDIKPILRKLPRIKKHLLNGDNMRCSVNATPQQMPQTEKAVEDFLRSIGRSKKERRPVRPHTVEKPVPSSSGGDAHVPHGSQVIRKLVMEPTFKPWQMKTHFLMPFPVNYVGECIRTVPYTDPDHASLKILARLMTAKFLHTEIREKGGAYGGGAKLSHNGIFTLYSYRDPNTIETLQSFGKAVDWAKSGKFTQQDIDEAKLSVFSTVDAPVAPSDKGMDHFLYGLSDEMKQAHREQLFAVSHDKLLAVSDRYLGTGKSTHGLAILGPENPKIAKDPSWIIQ
Chain of UniProt Q9Y2I7 (Q9Y2I7 whole entry, looked up): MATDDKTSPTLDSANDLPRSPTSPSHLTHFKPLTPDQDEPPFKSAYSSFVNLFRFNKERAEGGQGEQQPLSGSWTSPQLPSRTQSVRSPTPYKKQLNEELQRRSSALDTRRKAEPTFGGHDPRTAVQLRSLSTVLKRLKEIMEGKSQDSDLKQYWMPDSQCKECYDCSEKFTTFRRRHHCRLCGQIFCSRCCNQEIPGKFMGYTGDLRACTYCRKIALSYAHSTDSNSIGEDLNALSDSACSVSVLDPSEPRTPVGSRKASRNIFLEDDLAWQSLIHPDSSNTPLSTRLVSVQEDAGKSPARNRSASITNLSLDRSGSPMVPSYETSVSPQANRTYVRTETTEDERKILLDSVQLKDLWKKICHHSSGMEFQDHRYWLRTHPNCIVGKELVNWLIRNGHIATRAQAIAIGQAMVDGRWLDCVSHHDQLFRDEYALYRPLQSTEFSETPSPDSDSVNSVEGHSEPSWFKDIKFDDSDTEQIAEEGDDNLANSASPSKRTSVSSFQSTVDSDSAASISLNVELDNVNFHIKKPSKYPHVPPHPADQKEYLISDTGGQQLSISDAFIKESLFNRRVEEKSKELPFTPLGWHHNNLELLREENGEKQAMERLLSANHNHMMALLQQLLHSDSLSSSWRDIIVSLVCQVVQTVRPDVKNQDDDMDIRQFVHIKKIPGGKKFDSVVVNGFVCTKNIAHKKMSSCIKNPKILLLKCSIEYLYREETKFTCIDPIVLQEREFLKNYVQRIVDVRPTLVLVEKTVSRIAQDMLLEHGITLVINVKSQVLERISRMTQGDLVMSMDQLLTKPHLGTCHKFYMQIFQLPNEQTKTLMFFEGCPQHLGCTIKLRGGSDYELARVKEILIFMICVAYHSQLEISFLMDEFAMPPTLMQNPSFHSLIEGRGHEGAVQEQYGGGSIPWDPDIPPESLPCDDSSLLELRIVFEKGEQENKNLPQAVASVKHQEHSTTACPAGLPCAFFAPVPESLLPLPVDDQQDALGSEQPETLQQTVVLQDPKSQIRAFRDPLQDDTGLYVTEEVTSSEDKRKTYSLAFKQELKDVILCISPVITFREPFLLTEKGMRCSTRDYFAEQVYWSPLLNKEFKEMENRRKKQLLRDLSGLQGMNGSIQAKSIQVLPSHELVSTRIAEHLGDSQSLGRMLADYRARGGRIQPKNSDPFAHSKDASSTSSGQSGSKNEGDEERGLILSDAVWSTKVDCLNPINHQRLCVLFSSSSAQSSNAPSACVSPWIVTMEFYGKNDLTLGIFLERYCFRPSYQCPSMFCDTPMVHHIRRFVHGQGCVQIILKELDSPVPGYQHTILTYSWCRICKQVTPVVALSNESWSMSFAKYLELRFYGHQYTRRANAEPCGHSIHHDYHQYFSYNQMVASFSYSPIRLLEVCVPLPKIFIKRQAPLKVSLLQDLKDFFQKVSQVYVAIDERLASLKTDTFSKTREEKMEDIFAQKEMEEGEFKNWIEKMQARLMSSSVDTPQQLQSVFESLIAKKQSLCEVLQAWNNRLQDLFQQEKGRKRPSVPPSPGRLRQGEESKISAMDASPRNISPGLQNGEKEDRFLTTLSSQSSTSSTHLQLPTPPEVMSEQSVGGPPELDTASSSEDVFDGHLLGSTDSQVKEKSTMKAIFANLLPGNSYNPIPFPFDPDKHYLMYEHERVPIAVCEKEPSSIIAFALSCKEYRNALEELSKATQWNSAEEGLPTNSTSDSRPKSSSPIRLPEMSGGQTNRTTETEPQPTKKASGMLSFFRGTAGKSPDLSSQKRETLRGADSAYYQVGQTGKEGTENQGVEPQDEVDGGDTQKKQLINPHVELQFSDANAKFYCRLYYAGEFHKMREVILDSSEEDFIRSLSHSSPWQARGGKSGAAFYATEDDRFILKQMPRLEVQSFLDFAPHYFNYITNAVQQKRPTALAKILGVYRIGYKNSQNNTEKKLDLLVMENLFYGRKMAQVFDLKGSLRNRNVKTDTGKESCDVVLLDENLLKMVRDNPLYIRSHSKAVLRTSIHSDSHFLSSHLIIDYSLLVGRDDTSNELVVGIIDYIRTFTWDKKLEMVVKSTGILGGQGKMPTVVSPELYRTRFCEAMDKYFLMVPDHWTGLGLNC
Chain of UniProt O75400 (O75400 whole entry, looked up): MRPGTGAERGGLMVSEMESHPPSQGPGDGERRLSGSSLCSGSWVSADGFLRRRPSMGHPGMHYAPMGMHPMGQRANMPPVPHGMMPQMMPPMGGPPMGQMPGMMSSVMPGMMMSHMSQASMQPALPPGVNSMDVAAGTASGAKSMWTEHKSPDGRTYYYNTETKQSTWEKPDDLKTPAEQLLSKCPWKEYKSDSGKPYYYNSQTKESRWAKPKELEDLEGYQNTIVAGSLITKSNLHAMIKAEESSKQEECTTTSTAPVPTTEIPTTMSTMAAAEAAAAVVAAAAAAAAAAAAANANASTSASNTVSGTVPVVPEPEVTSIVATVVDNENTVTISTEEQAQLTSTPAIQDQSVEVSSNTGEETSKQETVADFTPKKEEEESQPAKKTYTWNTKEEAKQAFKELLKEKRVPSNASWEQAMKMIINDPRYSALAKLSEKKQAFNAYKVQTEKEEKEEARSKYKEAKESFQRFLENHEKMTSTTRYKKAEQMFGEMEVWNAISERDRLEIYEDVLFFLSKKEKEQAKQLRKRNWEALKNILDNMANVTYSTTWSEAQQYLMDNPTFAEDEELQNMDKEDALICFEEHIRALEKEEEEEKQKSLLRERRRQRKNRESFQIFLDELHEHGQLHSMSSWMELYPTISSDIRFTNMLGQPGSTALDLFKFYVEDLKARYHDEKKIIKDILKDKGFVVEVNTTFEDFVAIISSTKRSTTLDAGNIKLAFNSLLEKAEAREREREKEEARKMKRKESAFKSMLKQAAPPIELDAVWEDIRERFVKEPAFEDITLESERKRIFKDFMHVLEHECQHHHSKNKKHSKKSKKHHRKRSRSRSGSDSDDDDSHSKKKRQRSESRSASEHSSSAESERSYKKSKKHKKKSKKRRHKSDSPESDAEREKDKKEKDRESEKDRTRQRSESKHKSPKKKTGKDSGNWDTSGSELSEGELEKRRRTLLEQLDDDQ
Chain of UniProt Q9Y3C6 (Q9Y3C6 whole entry, looked up): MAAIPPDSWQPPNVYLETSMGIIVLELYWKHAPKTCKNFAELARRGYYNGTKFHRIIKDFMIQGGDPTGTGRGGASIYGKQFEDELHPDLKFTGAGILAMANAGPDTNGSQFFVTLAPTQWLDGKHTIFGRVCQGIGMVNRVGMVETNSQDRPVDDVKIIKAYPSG
Chain of UniProt Q00577 (Q00577 whole entry, looked up): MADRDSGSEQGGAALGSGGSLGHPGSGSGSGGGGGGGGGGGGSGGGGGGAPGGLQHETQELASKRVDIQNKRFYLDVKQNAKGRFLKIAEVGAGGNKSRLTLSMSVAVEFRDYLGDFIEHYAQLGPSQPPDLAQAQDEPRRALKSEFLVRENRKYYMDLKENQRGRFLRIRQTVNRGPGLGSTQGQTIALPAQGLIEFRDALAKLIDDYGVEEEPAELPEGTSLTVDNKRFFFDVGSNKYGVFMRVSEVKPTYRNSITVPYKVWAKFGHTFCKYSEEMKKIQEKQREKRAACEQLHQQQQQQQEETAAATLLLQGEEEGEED
Chain of UniProt P53609 (P53609 whole entry, looked up): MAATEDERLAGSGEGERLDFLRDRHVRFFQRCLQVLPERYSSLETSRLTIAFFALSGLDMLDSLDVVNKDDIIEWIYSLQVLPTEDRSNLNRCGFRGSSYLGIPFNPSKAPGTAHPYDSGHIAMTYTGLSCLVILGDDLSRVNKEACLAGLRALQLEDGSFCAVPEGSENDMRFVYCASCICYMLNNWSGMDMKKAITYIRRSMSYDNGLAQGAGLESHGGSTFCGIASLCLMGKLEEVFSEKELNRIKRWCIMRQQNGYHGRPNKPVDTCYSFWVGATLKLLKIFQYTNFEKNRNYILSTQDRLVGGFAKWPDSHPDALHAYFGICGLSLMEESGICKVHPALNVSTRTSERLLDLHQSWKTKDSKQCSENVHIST
Chain of UniProt Q9Y2Y1 (Q9Y2Y1 whole entry, looked up): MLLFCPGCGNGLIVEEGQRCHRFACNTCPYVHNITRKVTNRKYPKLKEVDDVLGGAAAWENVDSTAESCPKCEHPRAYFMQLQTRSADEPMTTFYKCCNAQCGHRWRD

Target	log2 fold change
POLR3K (UniProt Q9Y2Y1)	-0.026
PPP2R5C isoform 4 (UniProt Q13362)	0.031
PCYT1A (UniProt P49585)	-0.031
PEF1 (UniProt Q9UBV8)	0.119
PITRM1 isoform 2 (UniProt Q5JRX3)	-0.042
PURA (UniProt Q00577)	-0.064
PPIL1 (UniProt Q9Y3C6)	-0.029
PIKFYVE (UniProt Q9Y2I7)	-0.016
PNPLA8 (UniProt Q9NP80)	-0.009
PNPLA2 (UniProt Q96AD5)	0.048
PGGT1B (UniProt P53609)	0.093
PI4K2A (UniProt Q9BTU6)	0.031
PRPF40A (UniProt O75400)	-0.023
POLD1 (UniProt P28340)	0.019

compound: C[C@@H](Oc1cc(-c2cnn(C3CCNCC3)c2)cnc1N)c1c(Cl)ccc(F)c1Cl [crizotinib]; experiment: as above
Summary of the method: as §1

Target	log2 fold change
PPP6R1 (UniProt Q9UPN7)	-0.018
PLIN2 (UniProt Q99541)	-0.841 (active)
PELP1 (UniProt Q8IZL8)	-0.012
PCGF2 (UniProt P35227)	0.01
PTPN23 (UniProt Q9H3S7)	0.057
PBK (UniProt Q96KB5)	-0.046
POTEI (UniProt P0CG38)	0.109
PDE4DIP isoform 4 (UniProt Q5VU43)	0.02
PSMD2 (UniProt Q13200)	0.019
PPT2 isoform 3 (UniProt Q9UMR5)	-0.182
PLA2G15 (UniProt Q8NCC3)	-0.163
PRPF38B (UniProt Q5VTL8)	-0.026
PELO (UniProt Q9BRX2)	-0.15
PIGT (UniProt Q969N2)	0.023
PRKCQ (UniProt Q04759)	-0.238
PDCD6IP (UniProt Q8WUM4)	-0.177
PRIM2 (UniProt P49643)	-0.063
POLR2B (UniProt P30876)	0.032
PIP4P2 (UniProt Q8N4L2)	-0.3 (active)

Target	log2 fold change
PTMA (UniProt P06454)	-0.302
POLD3 (UniProt Q15054)	-0.055
PCTP (UniProt Q9UKL6)	-0.135
PSMC3 (UniProt P17980)	0.012
POLR3K (UniProt Q9Y2Y1)	0.015
PPP2R5C isoform 4 (UniProt Q13362)	-0.021
PCYT1A (UniProt P49585)	-0.032
PEF1 (UniProt Q9UBV8)	0.094
PITRM1 isoform 2 (UniProt Q5JRX3)	0.01
PURA (UniProt Q00577)	0.03
PPIL1 (UniProt Q9Y3C6)	0.038
PIKFYVE (UniProt Q9Y2I7)	-0.068
PNPLA8 (UniProt Q9NP80)	-0.12
PNPLA2 (UniProt Q96AD5)	-0.055
PGGT1B (UniProt P53609)	0.04
PI4K2A (UniProt Q9BTU6)	-0.185
PRPF40A (UniProt O75400)	0.071
POLD1 (UniProt P28340)	-0.042

compound: C[C@@H]1COCCN1C2=NC(=NC(=C2)C3(CC3)S(=O)(=O)C)C4=C5C=CNC5=CC=C4; experiment: as above
Summary of the method: as §1

Target	log2 fold change
PPP6R1 (UniProt Q9UPN7)	0.125
PLIN2 (UniProt Q99541)	0.054
PELP1 (UniProt Q8IZL8)	-0.107
PCGF2 (UniProt P35227)	0.075
PTPN23 (UniProt Q9H3S7)	0.018
PBK (UniProt Q96KB5)	0.051
POTEI (UniProt P0CG38)	0.241
PDE4DIP isoform 4 (UniProt Q5VU43)	0.134
PSMD2 (UniProt Q13200)	-0.063
PPT2 isoform 3 (UniProt Q9UMR5)	-0.021
PLA2G15 (UniProt Q8NCC3)	-0.008
PRPF38B (UniProt Q5VTL8)	0.058
PELO (UniProt Q9BRX2)	-0.037
PIGT (UniProt Q969N2)	-0.017
PRKCQ (UniProt Q04759)	0.037
PDCD6IP (UniProt Q8WUM4)	0.067
PRIM2 (UniProt P49643)	0.154
POLR2B (UniProt P30876)	0.023
PIP4P2 (UniProt Q8N4L2)	0.013

Target	log2 fold change
PTMA (UniProt P06454)	-0.155
POLD3 (UniProt Q15054)	0.155
PCTP (UniProt Q9UKL6)	0.031
PSMC3 (UniProt P17980)	-0.098
POLR3K (UniProt Q9Y2Y1)	0.035
PPP2R5C isoform 4 (UniProt Q13362)	-0.177
PCYT1A (UniProt P49585)	0.092
PEF1 (UniProt Q9UBV8)	0.059
PITRM1 isoform 2 (UniProt Q5JRX3)	0.094
PURA (UniProt Q00577)	-0.44
PPIL1 (UniProt Q9Y3C6)	0.018
PIKFYVE (UniProt Q9Y2I7)	0.096
PNPLA8 (UniProt Q9NP80)	0.002
PNPLA2 (UniProt Q96AD5)	0.094
PGGT1B (UniProt P53609)	0.002
PI4K2A (UniProt Q9BTU6)	0.032
PRPF40A (UniProt O75400)	0.105
POLD1 (UniProt P28340)	0.041
